From PubChem BioAssay
LASV entry inh: Lassa virus entry inhibition | Potency, µM (titrated, usually from 37.9 µM), for inactives: at the top dose activity change, negative = inhibition, hits mostly inhibitors | actives 1.2% (n = 300,000) | AID 540256 | Lassa virus pseudotype entry inhibition, cell reporter; calls by dose curve; tested in HEK293 cells; further: potency means the concentration at half of the fitted maximal effect; nearly all actives have a fitted effect of over 50% in size
HCMV antiviral: human cytomegalovirus inhibition | activity change, negative = inhibition, % at 57.5 µM | HFF cells, HCMV-luciferase reporter, 72 h; hits give low values | actives 4.5% (n = 410,000) | AID 1259415; in the data active means activity change below about -60%; inconclusive means no clear call, values can overlap the other calls; inactive means above about -39%
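Luciferase read-out from HCMV-luciferase-infected HFFs (MOI 1 PFU/cell) 72 h post infection at 37C; compounds added after 16 h cell attachment; activity normalized between buffer-only basal and Salinomycin (10uM) inhibitor controls.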
MARV entry inh: inhibitors of Marburg virus binding or cell entry; Marburg virus pseudotyped entry inhibition, cell reporter; Potency, µM (series often up to 37.8 µM), inactives show top-dose activity change, negative = inhibition, usual class: inhibitors; actives 1.8% (n = 300,000); AID 540276; calls by dose curve; tested in HEK293 cells; further: potency means the concentration at half of the fitted maximal effect
FMDV antiviral: blocks foot and mouth disease virus. FMDV antiviral cell-based qHTS. Potency, µM (doses to about 57.9 µM), without a hit: top-dose activity change, negative = inhibition, actives largely listed as inhibitors. actives 1.2% (n = 410,000); calls by dose curve; tested in HEK293T cells; further: read-out not given here; potency means the concentration at half of the fitted maximal effect; nearly all actives have a fitted effect of over 45% in size
Numbers without * were called inactive; ? = inconclusive; . = not tested or not shown; + = active, no number; [ ] = another dose, or the depositor's remark. Only some compounds are listed: those with a hit (about 6.2% of all), similar ones and a draw of the others. On the % scale 0 is the no-effect control and ±100 the full control effect.

SMILES | LASV entry inh | HCMV antiviral | MARV entry inh | FMDV antiviral
CCC(=O)N(CCc1ccccc1C)Cc1cc2ccc(C)cc2[nH]c1=O | . | 33 | . | ?
O=C(C1CCN(c2ncnc3c2nc2n3CCCCC2)CC1)N1CCN(c2ccc(F)cc2)CC1 | -11%[46.1 µM] | -33 | . | 32µM*
CCOc1ccccc1NC(=O)C1CCN(S(=O)(=O)c2c(C)noc2/C=C/c2ccco2)CC1 | ? | -38 | 3%[46.1 µM] | -16%
Cc1ccc(C(C)NC(=S)NC2CCCCC2)cc1C (centres undefined) | . | -75* | . | .
CC1=C(/C=C/C(C)=C/C=C/C(C)=C/CO)C(C)(C)CCC1 | . | . | . | -26%
COc1ccc2cc3cc(C(=O)N4CCN(Cc5ccc6c(c5)OCO6)CC4)oc3nc2c1 | ? | -39 | ? | 22µM*
C[C@H](c1ccccc1)N1C[C@@H](COCc2ccccc2)Oc2cccc(N3CCCCC3)c2S1(=O)=O | . | -93* | . | .
O=C(CSCc1cnn(-c2ccccc2)c1-n1cccc1)NCc1ccccc1F | -20%[46.1 µM] | -76* | 0%[46.1 µM] | -15%
CC(=O)NNc1nc(-c2ccccc2)cs1 | -1%[46.1 µM] | -14 | ? | 5%
Cc1ccc(NC(=O)C(=O)NCCN2CCN(C(=O)C(c3ccccc3)c3ccccc3)CC2)cc1 | -13% | 21 | -15% | ?
Fc1cccc(COc2ccccc2CNc2ccccc2)c1 | 1% | -10 | ? | -12%
CCOC(=O)C1(CCc2ccccc2)CCN(C2CCSCC2)CC1 | ? | -27 | 10µM* | -14%
Cc1occc1-c1nnc(SCC(=O)Nc2ccccc2)n1Cc1ccccc1 | -13% | -62* | ? | .
COC(=O)C1=C(C)N(C)C(=O)NC1c1cc2c(cc1Br)OCO2 (centres undefined) | . | -8 | . | -19%
Cc1cccc(C)c1NC(=O)CN1CCN(C(=O)CNC(=O)c2ccc(-c3ccccc3)cc2)CC1 | . | ? | . | -24%
O=[N+]([O-])c1ccc(N/N=C/c2cccc(O)c2)cc1 | 3%[46.1 µM] | 122 | ? | 10%
Cc1ccc(CNc2nc3ccccc3n3cnnc23)cc1 | . | -17 | 6%[46.1 µM] | 20%
CCn1c(=O)oc2cc(NC(=O)CCl)ccc21 | ? | ? | ? | 22µM*
CCCCCCCC[n+]1cccc2c3ccccc3ccc21 | . | -97* | . | ?
CCn1nnnc1SCC(=O)Nc1ccc2c(c1)OCCO2 | 4% | 47 | -21%[46.1 µM] | 37%
Fc1ccccc1N1CCN(c2ncnc3c2nc2n3CCCC2)CC1 | -2%[46.1 µM] | -63* | . | ?
Nc1nnc(SCC(=O)NNC(=O)c2ccc(Cl)cc2)s1 | . | -73* | . | -29%
COc1cccc(C2C3=C(N=c4s/c(=C\c5ccc(O)cc5)c(=O)n42)c2ccccc2CC3)c1OC (centres undefined) | 11% | -4 | 20% | -19%
CN(Cc1ccccc1)C(=O)c1ccc(Nc2nc(C(N)Cc3ccc(C(F)(F)F)cc3)cs2)nc1 (centres undefined) | . | -98* | . | 10%
COc1ccc(NC(=O)c2cc(Br)ccc2Cl)c([N+](=O)[O-])c1 | -13% | -63* | -10%[46.1 µM] | -11%
SMILES | LASV entry inh | HCMV antiviral | MARV entry inh | FMDV antiviral
O=C(Nc1cccnc1)c1ccc(S(=O)(=O)c2ccc(Cl)cc2)cc1 | ? | -86* | ? | 28µM*
CCCCc1oc2ccc(NS(C)(=O)=O)cc2c1C(=O)c1ccc(OCCCN(CCCC)CCCC)cc1 | . | -82* | . | .
O=C(Nc1ccccc1O)c1cc(S(=O)(=O)N2CCOCC2)c(Cl)cc1Cl | -17%[14.3 µM] | ? | ? | 16µM*
O=C(CSc1ncn[nH]1)NCCc1ccccc1 | -4% | 7 | 14% | -9%
O=C(CCCN1C(=O)/C(=C/c2cccc(Br)c2)SC1=S)Nc1cccnc1 | ? | -99* | ? | -2%
Cc1ccc(C(=O)Nc2nc(-c3ccccn3)cs2)cc1S(=O)(=O)N1CCOCC1 | . | -97* | . | ?
O=C(CSc1ccccc1)NCC1(N2CCOCC2)CCCCC1 | 1% | -77* | -29% | 0%
CC(=O)N1c2ccc(S(=O)(=O)N3CCN(c4cccc(Cl)c4)CC3)cc2CC1C (centres undefined) | -8%[46.1 µM] | 8 | -1%[46.1 µM] | 0%
O=C(CCCN1C(=O)/C(=C/c2ccccc2)SC1=S)NCCCn1ccnc1 | . | -98* | . | -12%
Cc1nc2[nH]c(=S)[nH]c(=O)c2nc1C | 1% | 9 | 0% | 7%
O=C(CCl)NN1C(=O)NC(c2ccccc2)(c2ccccc2)C1=O | ? | -88* | ? | ?
OCCCNCc1ccc(-c2ccccc2)cc1 | 1% | -16 | 3%[46.1 µM] | -11%
Oc1c(C(Nc2ccccn2)c2cccnc2)cc(Cl)c2cccnc12 (centres undefined) | ? | 2 | ? | -25%
